Measured values as given in PubChem BioAssay AID999 (SRMLSC, 2007).
Values without a mark were called inactive.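 Rule for the calls: active = viability at or below 21.59%, 3 SD under the median of tested compounds; inactive = the rest.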

Test: viability loss in PTEN-deleted cells – cell-based, validation, diverse DP compound set (AID 999);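 note: 100% = median luminescence of untreated cell control wells and 0% = no signal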
Settings: HCT116 PTEN-null viability, CellTiter-Glo, 60 h; at 10 µM; stronger effect = lower value

**Q.** With Cn1cnc2c(NCc3ccccc3)nc(NCCO)nc21 as the compound, how does the viability read?
**A.** Its viability is 90.6%.

**Q.** With C[C@H](CCC(=O)O)[C@H]1CC[C@H]2[C@@H]3CC[C@@H]4C[C@H](O)CC[C@]4(C)[C@H]3CC[C@]12C as the compound, how does the viability read?
**A.** Its viability is 97.2%.

**Q.** With CSc1ccc(/C=C2/C(C)=C(CC(=O)O)c3cc(F)ccc32)cc1 as the compound, how does the viability read?
**A.** The viability was 98%.

**Q.** With CN=C(NC#N)NCCSCc1nc[nH]c1C as the compound, how does the viability read?
**A.** The viability was 99.4%.

**Q.** Which viability does the source give for Nc1ccn([C@H]2CC[C@@H](CO)O2)c(=O)n1 here?
**A.** Its viability is 93.9%.

**Q.** With COc1c(C)c2c(c(O)c1C/C=C(\C)CCC(=O)O)C(=O)OC2 as the compound, how does the viability read?
**A.** The viability was 40.1%.

**Q.** Which viability does the source give for O=C(c1ccc(F)cc1)C1CCN(CCn2c(=O)[nH]c3ccccc3c2=O)CC1 here?
**A.** Its viability is 94.8%.

**Q.** With C=C1CC[C@H](O)C/C1=C/C=C1\CCC[C@]2(C)[C@@H]([C@H](C)CCCC(C)C)CC[C@@H]12 as the compound, how does the viability read?
**A.** Its viability is 92.4%.

**Q.** For C=C(CCC12O[C@H](C(=O)O)[C@@](O)(C(=O)O)[C@](C(=O)O)(O1)[C@H](OC(=O)/C=C/[C@@H](C)C[C@@H](C)CC)[C@H]2O)[C@@H](OC(C)=O)[C@H](C)Cc1ccccc1, which viability is on record?
**A.** Its viability is 98.3%.

**Q.** With COc1ccc2c3c1O[C@H]1C[C@@H](O)C=C[C@@]31CCN(C)C2 as the compound, how does the viability read?
**A.** The viability was 91.7%.

**Q.** For C[C@@H]1CC[C@]2(C(=O)O)CC[C@]3(C)C(=CCC4[C@@]5(C)C[C@@H](O)[C@H](O)[C@@](C)(CO)C5[C@H](O)C[C@]43C)C2[C@H]1C (stereo not given in full), which viability is on record?
**A.** The viability was 84.7%.

**Q.** With Cc1c(C)c2c(c(C)c1O)CCC(C)(COc1ccc(CC3SC(=O)NC3=O)cc1)O2 (stereo not given) as the compound, how does the viability read?
**A.** The viability was 79.8%.

**Q.** Which viability does the source give for Cc1ccc(Cl)c(Nc2ccccc2C(=O)O)c1Cl here?
**A.** The viability was 98.1%.

**Q.** Which viability does the source give for CCN(CC)C(=S)SSC(=S)N(CC)CC here?
**A.** The viability was 89.6%.

**Q.** Which viability does the source give for NC(=NCc1ccccc1)NC(=O)c1nc(Cl)c(N)nc1N here?
**A.** Its viability is 77.3%.

**Q.** With NC(=O)c1cccc(N)c1 as the compound, how does the viability read?
**A.** The viability was 94.5%.

**Q.** With COc1cc2c(c(OC)c1OC)-c1ccc(OC)c(=O)cc1[C@@H](NC(C)=O)CC2 as the compound, how does the viability read?
**A.** The viability was 32.5%.

**Q.** For C[C@@]12C=Cc3occc3C1CC[C@@]13C[C@@H](CCC12)[C@@](O)(CO)C3 (stereo not given in full), which viability is on record?
**A.** Its viability is 93.5%.

**Q.** Which viability does the source give for CC1=C(/C=C/C(C)=C/C=C/C(C)=C/C(=O)O)C(C)(C)CCC1 here?
**A.** The viability was 93.7%.

**Q.** With C=C1C(=O)[C@]23[C@H](O)[C@H]1CC[C@H]2[C@@]12COC3(O)[C@H](O)[C@@H]1C(C)(C)CC[C@@H]2O as the compound, how does the viability read?
**A.** The viability was 76.4%.

**Q.** For O=C(O)c1cc(=O)c2c(OCC(O)COc3cccc4oc(C(=O)O)cc(=O)c34)cccc2o1, which viability is on record?
**A.** Its viability is 98.8%.

**Q.** With Cc1ccc2c(c1)C(=O)C1(O)CCN(c3ccccc3)C1=N2 (stereo not given) as the compound, how does the viability read?
**A.** Its viability is 91.9%.

**Q.** With CC12CC3(O)OC(O1)C1(COC(=O)c4ccccc4)[C@@H]3CC21O[C@@H]1O[C@H](CO)[C@@H](O)[C@H](O)[C@H]1O as the compound, how does the viability read?
**A.** The viability was 95.3%.

**Q.** With COc1ccc(-c2cc(C(=O)O)no2)cc1 as the compound, how does the viability read?
**A.** Its viability is 97.7%.

**Q.** Which viability does the source give for COc1cc(Cc2cnc(N)nc2N)cc(OC)c1OC here?
**A.** The viability was 102%.

**Q.** Which viability does the source give for O=C(c1ccccc1)c1ccccc1 here?
**A.** The viability was 100%.

**Q.** With O=C(O)c1cc([N+](=O)[O-])ccc1NCCCc1ccccc1 as the compound, how does the viability read?
**A.** The viability was 94.2%.

**Q.** With COc1ccc(Cl)cc1C(=O)NCCc1ccc(S(=O)(=O)NC(=O)NC2CCCCC2)cc1 as the compound, how does the viability read?
**A.** Its viability is 107%.

**Q.** For C[C@H](CS)C(=O)N1CCC[C@H]1C(=O)O, which viability is on record?
**A.** The viability was 93.9%.

**Q.** With COc1cc([C@@H]2c3cc4c(cc3[C@H](O)[C@H]3COC(=O)[C@H]23)OCO4)cc(OC)c1OC as the compound, how does the viability read?
**A.** The viability was 24.6%.
